Results taken from the supplement of paper PMC10681739.
± gives the standard deviation of the averaged measurements. Whole data set: some 4,000 sequences, median “arbitrary fluorescence units” near 830, cut for the highest 2% near 6,500. What follows is part of a selection rich in the highest values, with near analogues and random picks from the rest.

What follows are sequences tested against RUNX1 (UniProt Q01196) (assay: RUNX1 binding intensity (PBM fluorescence), RUNX1 alone (arbitrary fluorescence units); higher = stronger binding). Conditions: RUNX1 concentration 2 nM; ETS1 concentration 0 nM.
Procedure: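 gcPBM on 36-bp genomic-derived probes (partner site mutated) containing one RUNX1 site and no ETS1 site. Recombinant human RUNX1 (2 nM) was incubated alone or with ETS1 (25 nM) and detected by anti-RUNX1 antibody fluorescence. Values are medians over 4 replicate spots (not normalised). The probes sit in constant array flanks that are not printed.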

RUNX1, sequence (Q01196 whole entry): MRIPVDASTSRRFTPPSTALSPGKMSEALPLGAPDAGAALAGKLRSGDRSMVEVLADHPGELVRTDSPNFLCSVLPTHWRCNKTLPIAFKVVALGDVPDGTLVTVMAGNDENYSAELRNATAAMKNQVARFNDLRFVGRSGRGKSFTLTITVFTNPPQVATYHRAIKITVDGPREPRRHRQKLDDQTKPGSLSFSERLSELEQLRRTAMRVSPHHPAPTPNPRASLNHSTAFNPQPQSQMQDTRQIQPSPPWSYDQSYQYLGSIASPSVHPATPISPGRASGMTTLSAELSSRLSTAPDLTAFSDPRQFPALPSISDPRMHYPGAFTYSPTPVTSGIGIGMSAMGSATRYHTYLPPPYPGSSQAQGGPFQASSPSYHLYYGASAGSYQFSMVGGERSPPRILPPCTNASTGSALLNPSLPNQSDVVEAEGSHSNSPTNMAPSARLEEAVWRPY

How did the RUNX1 binding intensity turn out when TGACGGCTGCACGGGCGCAGCGGCGGCCCGCAGGGG was run?
Its RUNX1 binding intensity is 736.

GGTCTGGAGGACGTTTGCAGCTGCTGTGGGTGGTGG was tested. Which RUNX1 binding intensity did it give?
Its RUNX1 binding intensity is 787.

For TGCTTCCCTTCAGTGCCGACAGCGAAAACCGCTGCC, which RUNX1 binding intensity is on record?
Its RUNX1 binding intensity is 795.

CGTTTACTGTGGCTGCAGCTCTCCCCACCCACACAC was tested. Which RUNX1 binding intensity did it give?
The RUNX1 binding intensity was 979.

With CCGAGTGGCGGTTGTTTCAAGATGGCGGAGGTGGCA as the sequence, how does the RUNX1 binding intensity read?
The RUNX1 binding intensity was 789.5 ± 6.2.

TCCTGTGGCTTTGGGGTTCCTTGTTGCCTGGGCTGG was tested. Which RUNX1 binding intensity did it give?
The RUNX1 binding intensity was 1110.

For GCCGTGAATGCGGGCTCTCCTGCCGTAAGCTGCCCC, which RUNX1 binding intensity is on record?
The RUNX1 binding intensity was 824.

AGAGTCTTTTTTACTGAGCGTTTGCGGTTTTGACTT was tested. Which RUNX1 binding intensity did it give?
Its RUNX1 binding intensity is 8560.

AATTAAATTGTGGTAGATAGTAAAAGGACGTAGTTA was tested. Which RUNX1 binding intensity did it give?
The RUNX1 binding intensity was 943.

For CGGCCCCCGGGGTGGTTAGCGCTTACGGGGTCGAAG, which RUNX1 binding intensity is on record?
Its RUNX1 binding intensity is 714.

GGTGGACCTGTGGTTTGCAACACAGAAAGAGGTGGC was tested. Which RUNX1 binding intensity did it give?
The RUNX1 binding intensity was 1580.

With ATTTCCATTTACGGACTCTTCTCCTGCCCGCAGGGC as the sequence, how does the RUNX1 binding intensity read?
Its RUNX1 binding intensity is 1020.

How did the RUNX1 binding intensity turn out when GCCGATGAGGAGGTGAGGGCCAACCACACTGCTCAG was run?
The RUNX1 binding intensity was 870.

With GAGGCGTTGCCGCCTCCTTTTCGCGGTTGCCTTCTC as the sequence, how does the RUNX1 binding intensity read?
Its RUNX1 binding intensity is 988.

For GGTGGACCTGTGGTTTGCAACACAGAAAGAGACTAT, which RUNX1 binding intensity is on record?
Its RUNX1 binding intensity is 1640.

CTGCCTGCCCCACAGCATGCAGGGACAGGCAGTGGG was tested. Which RUNX1 binding intensity did it give?
The RUNX1 binding intensity was 633.

For TCGTGAAAAAGGAGGTGGATAAAGTGGTTACGGCAA, which RUNX1 binding intensity is on record?
The RUNX1 binding intensity was 779.

Which RUNX1 binding intensity does the source give for CCATTCTTACGGTGGAGATGGCTGCGGCCGTGGCGG here?
Its RUNX1 binding intensity is 815.

For TTGATAGCAAACCACACTCGGCACAGAAAGGAGAAC, which RUNX1 binding intensity is on record?
The RUNX1 binding intensity was 1020.

Which RUNX1 binding intensity does the source give for AGTGCTGTGGTTTGACTTTGTTTTTACTGTAGCCAG here?
The RUNX1 binding intensity was 1880.

TCCTCCGTTCCCGTAGTTCCGAGTTGCGGTTTCTCC was tested. Which RUNX1 binding intensity did it give?
Its RUNX1 binding intensity is 7620.

How did the RUNX1 binding intensity turn out when TCGCCCGCCGCTTCATGTCGCGGCGCCGCAGAGGCC was run?
Its RUNX1 binding intensity is 781.

Which RUNX1 binding intensity does the source give for TAGGTCTGTGGGTGACGTCTGTTTACTGTGATTGAA here?
Its RUNX1 binding intensity is 842.

How did the RUNX1 binding intensity turn out when AACTTGTGGGGTTTTCTTCTGATCTTGCTCCCCGCT was run?
The RUNX1 binding intensity was 998.

How did the RUNX1 binding intensity turn out when GGTGTTACACCGCAGCCTTCCATGAAGGGGCAGGGG was run?
Its RUNX1 binding intensity is 1220.

With GCCCCTCTTTCTGACTCACACAACCGCCTCTAGTCT as the sequence, how does the RUNX1 binding intensity read?
The RUNX1 binding intensity was 1540.

For AGCCGTGGTCAGCAGCAGCACGACTGCCGCCTCCGC, which RUNX1 binding intensity is on record?
The RUNX1 binding intensity was 770.

With GCAATCTTGACCACAACATGGAGACAGGCAATCAAA as the sequence, how does the RUNX1 binding intensity read?
The RUNX1 binding intensity was 1540.

With TTTAATTCTGTGGTTAGAAGTAAAAGGACGTAAAGG as the sequence, how does the RUNX1 binding intensity read?
The RUNX1 binding intensity was 3370.

With CTACCGGGAGTGCGGGTCGCGCTTCAGGCGGCGTCC as the sequence, how does the RUNX1 binding intensity read?
Its RUNX1 binding intensity is 724.

How did the RUNX1 binding intensity turn out when CCACTAGCAGCAAAACGGGCCGAGGGACCGCAAGCA was run?
The RUNX1 binding intensity was 821.

How did the RUNX1 binding intensity turn out when AGCGCCACCGCAGTGATGCAAGTCGGCAGTTGTAGT was run?
The RUNX1 binding intensity was 926.

How did the RUNX1 binding intensity turn out when AACTGGGCTGAAAGAACGGCTAACCGCAAGCTGCCG was run?
The RUNX1 binding intensity was 13200.

Which RUNX1 binding intensity does the source give for TGTGGCAACCACAGCCCCAAAACAAAGAGGAGACAC here?
The RUNX1 binding intensity was 1040.

GTGACCACTGCCTAGTTACTGCCAGCTGAACGAAGG was tested. Which RUNX1 binding intensity did it give?
Its RUNX1 binding intensity is 729.

With CATGAGAAACACCCTGCCCAACCACCTGACTACAAG as the sequence, how does the RUNX1 binding intensity read?
Its RUNX1 binding intensity is 1080.

CCTTTGTTGTGGTTTTTGCAGAAAGAGAAGGGTTAG was tested. Which RUNX1 binding intensity did it give?
Its RUNX1 binding intensity is 10600 ± 540.

For AGGCTTTGCTGCCACAAACTTTCGTGCCACGAACCT, which RUNX1 binding intensity is on record?
Its RUNX1 binding intensity is 779.

GCAACCGCACTCCGAAAGCTCTGGGCCTGAAGAGTC was tested. Which RUNX1 binding intensity did it give?
Its RUNX1 binding intensity is 943.

How did the RUNX1 binding intensity turn out when ACTCTGCGGCCCAGCTGCTTCTGTGCACAGGCAATA was run?
The RUNX1 binding intensity was 791.

CCGGGACCGCGGCTTGGGCTCACGGCCACTGCCGAC was tested. Which RUNX1 binding intensity did it give?
Its RUNX1 binding intensity is 703.

TCAAGAAAACAGTAAACTCTCAAAACCAAGTTCTGA was tested. Which RUNX1 binding intensity did it give?
Its RUNX1 binding intensity is 736.

For ACGTCTGTTTACTGTGATTGAAACCGCAAGAAGAAG, which RUNX1 binding intensity is on record?
The RUNX1 binding intensity was 9630.

How did the RUNX1 binding intensity turn out when CATTCATGTGGCTTATAGGCACACCCTGCCTGCCTA was run?
Its RUNX1 binding intensity is 824.

With TTGTGGTAGGGAAATCCACTTACCCCCTCCTCATGT as the sequence, how does the RUNX1 binding intensity read?
Its RUNX1 binding intensity is 808.

For CCCCTTGCCGTTCTCCGAAAGTGCGCGGGTTGGAGC, which RUNX1 binding intensity is on record?
The RUNX1 binding intensity was 868.

For AGTTGCATACGCGGTATTGGGCAGGCAATGGCAGGG, which RUNX1 binding intensity is on record?
Its RUNX1 binding intensity is 738.

GGCGCCTCTTTGCGCCCCCGCCCACAATCGAGCGCA was tested. Which RUNX1 binding intensity did it give?
Its RUNX1 binding intensity is 826.

For GAAACCACAACCTACCCCAGCCTTACTTTCGGGCGC, which RUNX1 binding intensity is on record?
Its RUNX1 binding intensity is 3300.

With GTCGCCGGGATCACCGCAAACGCTTGCTGCTTGCGC as the sequence, how does the RUNX1 binding intensity read?
The RUNX1 binding intensity was 1190.

How did the RUNX1 binding intensity turn out when GTAGTAAGTTGTGGTTAAAAGAGAGGACGTTCAGAG was run?
Its RUNX1 binding intensity is 7590.

CACCTTTGTTGTGGTTTGTAAACGGAGACAAAAACA was tested. Which RUNX1 binding intensity did it give?
The RUNX1 binding intensity was 1460.

Which RUNX1 binding intensity does the source give for TTACAGGGGCCGGGAGTGGCCTGCGGGCGGAGAAGT here?
Its RUNX1 binding intensity is 738.

AGCTGAGGTCGCGGTGCAGCAGCAGCAAACGTGATA was tested. Which RUNX1 binding intensity did it give?
Its RUNX1 binding intensity is 1010.

GTTTTCAAGGCAGCAAGTGGCTGTGGTGGCACGGAG was tested. Which RUNX1 binding intensity did it give?
The RUNX1 binding intensity was 837.

How did the RUNX1 binding intensity turn out when CCAGCATGTGGGCTCTGAACCTGAAGCAACAGGCTC was run?
Its RUNX1 binding intensity is 796.

With TGAAGGCAATTGACGAACACGTGACGCGGTCGGGCG as the sequence, how does the RUNX1 binding intensity read?
The RUNX1 binding intensity was 721.

How did the RUNX1 binding intensity turn out when TCAGAACTTGGTTTTGAGAGTTTACTGTTTTCTTGA was run?
Its RUNX1 binding intensity is 785.

With TTTGCACACATGCTGGCCTCCGCCTGACCACCTCCT as the sequence, how does the RUNX1 binding intensity read?
Its RUNX1 binding intensity is 985.

How did the RUNX1 binding intensity turn out when ATGTTAACACCCTGCCATGAAAACCGCAAGAAGGGC was run?
Its RUNX1 binding intensity is 11200.

ACCTGATGCCGGGGCACCGCCAGATGTGGCCACGAG was tested. Which RUNX1 binding intensity did it give?
The RUNX1 binding intensity was 872.

GACGCAGCATGAGGTGGAGGTGTAGAATGTGGTGCT was tested. Which RUNX1 binding intensity did it give?
Its RUNX1 binding intensity is 760.
